Here are results for 39 sequences from publication PMC7862700, “An all-to-all approach to the identification of sequence-specific readers for epigenetic DNA modifications on cytosine”.

One assay has as its target T1, ETS2 (Homo sapiens, UniProt P15036 1-469).
T1 sequence: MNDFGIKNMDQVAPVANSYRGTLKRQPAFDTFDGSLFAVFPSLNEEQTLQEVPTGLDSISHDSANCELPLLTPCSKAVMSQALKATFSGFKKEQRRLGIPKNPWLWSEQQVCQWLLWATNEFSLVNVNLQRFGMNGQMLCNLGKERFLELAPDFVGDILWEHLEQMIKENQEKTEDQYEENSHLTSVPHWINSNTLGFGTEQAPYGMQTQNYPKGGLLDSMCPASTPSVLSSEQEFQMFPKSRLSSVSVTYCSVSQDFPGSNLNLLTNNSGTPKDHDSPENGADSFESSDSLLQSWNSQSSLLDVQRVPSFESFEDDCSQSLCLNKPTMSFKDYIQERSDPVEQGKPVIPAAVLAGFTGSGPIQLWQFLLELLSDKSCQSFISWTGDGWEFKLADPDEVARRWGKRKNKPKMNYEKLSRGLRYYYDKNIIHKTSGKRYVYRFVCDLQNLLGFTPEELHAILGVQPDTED
Description: DAPPL (digital affinity profiling via proximity ligation, sequencing); 10 mM Tris-HCl pH 7.5, 50 mM NaCl, 1 mM DTT, 4% glycerol, room temperature, 30 min; GST-TFs on glutathione beads, 16-mer random dsDNA library, 0.1% formaldehyde crosslink after washing; high values mean tight binding. The following applies: protein: recombinant; tags: N-terminal GST; dsDNA, one strand shown. An outline of the steps:
(§1)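 Yeast served to express human transcription factors as GST fusions, which were then captured on glutathione beads and labelled with DNA barcodes. Pooled with a tag-only sample, they were incubated with 200 nmole of a 16-mer random double-stranded DNA library for 30 min at room temperature in Tris/NaCl/DTT/glycerol buffer, washed, crosslinked with 0.1% formaldehyde, ligated by proximity, amplified by PCR and sequenced. Dividing each hexamer's read frequency for a factor by its frequency for the tag-only sample gives the binding signal.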
Take TAAGTA: the binding signal was 1.2 fold enrichment (6-mer frequency, TF over GST control).
In the case of GTTCTC, the binding signal is 1.24 fold enrichment (6-mer frequency, TF over GST control).
Still for that read-out and setting: to TTTTAA belongs 1.28 fold enrichment (6-mer frequency, TF over GST control); to ATGCTT, 1.28 fold enrichment (6-mer frequency, TF over GST control).
On to ATCCTG, for which the binding signal was 1.56 fold enrichment (6-mer frequency, TF over GST control).
On to ACACTT, for which the binding signal was 1.76 fold enrichment (6-mer frequency, TF over GST control).
In the case of ATTCTC, the binding signal is 1.19 fold enrichment (6-mer frequency, TF over GST control).
On the same count and under the same terms, to TCTTTG belongs 1.19 fold enrichment (6-mer frequency, TF over GST control).
Still for that read-out and setting: as for CAATTC, the figure is 1.24 fold enrichment (6-mer frequency, TF over GST control); as for TAATTT, 1.41 fold enrichment (6-mer frequency, TF over GST control); as for ACTGAT, 1.28 fold enrichment (6-mer frequency, TF over GST control).
Take TTTTTG: the binding signal is 1.27 fold enrichment (6-mer frequency, TF over GST control).
In the case of TTTTCG, the binding signal is 1.26 fold enrichment (6-mer frequency, TF over GST control).
For TCGACT, the binding signal was 1.37 fold enrichment (6-mer frequency, TF over GST control).
Turning to TTATGT, the binding signal was 1.3 fold enrichment (6-mer frequency, TF over GST control).
Turning to TTATCT, the binding signal is 1.35 fold enrichment (6-mer frequency, TF over GST control).
Take CCGTTC: the binding signal was 1.36 fold enrichment (6-mer frequency, TF over GST control).
Regarding AAACTA, the binding signal was 1.35 fold enrichment (6-mer frequency, TF over GST control).
With TACATG, the binding signal is 1.2 fold enrichment (6-mer frequency, TF over GST control).
Turning to GTTGCT, the binding signal was 1.22 fold enrichment (6-mer frequency, TF over GST control).

Another assay deals with T2, SPDEF (Homo sapiens, UniProt O95238 1-335).
T2 sequence: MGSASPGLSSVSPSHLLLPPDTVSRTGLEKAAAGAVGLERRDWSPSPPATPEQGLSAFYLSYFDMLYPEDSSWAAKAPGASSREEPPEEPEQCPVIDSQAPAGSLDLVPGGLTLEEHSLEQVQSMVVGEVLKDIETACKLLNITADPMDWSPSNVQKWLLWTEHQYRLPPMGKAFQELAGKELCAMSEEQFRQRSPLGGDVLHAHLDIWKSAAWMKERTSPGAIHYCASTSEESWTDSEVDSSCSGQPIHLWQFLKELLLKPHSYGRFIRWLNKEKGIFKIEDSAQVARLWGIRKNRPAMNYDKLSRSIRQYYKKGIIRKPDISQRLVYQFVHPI
The assay is described as above. The settings on record: protein: recombinant; tags: N-terminal GST; dsDNA, one strand shown. In outline:
as §1
Turning to TACCAT, the binding signal is 1.16 fold enrichment (6-mer frequency, TF over GST control).
Regarding GTTCCT, the binding signal was 1.74 fold enrichment (6-mer frequency, TF over GST control).
Turning to CCGCCT, the binding signal was 1.75 fold enrichment (6-mer frequency, TF over GST control).
In the case of AAATTG, the binding signal was 1.19 fold enrichment (6-mer frequency, TF over GST control).
Regarding AAAAAG, the binding signal is 1.18 fold enrichment (6-mer frequency, TF over GST control).
Still for that read-out and setting: as for TATTTT, the figure is 1.24 fold enrichment (6-mer frequency, TF over GST control); as for CTTCGT, 1.25 fold enrichment (6-mer frequency, TF over GST control); as for GTTATT, 1.04 fold enrichment (6-mer frequency, TF over GST control).
Same read-out and setting: to CCTGCT belongs 1.82 fold enrichment (6-mer frequency, TF over GST control); to CTAGCA, 1.16 fold enrichment (6-mer frequency, TF over GST control).
Consider ATGACC, for which the binding signal is 1.59 fold enrichment (6-mer frequency, TF over GST control).
Turning to CTTCCG, the binding signal is 7.63 fold enrichment (6-mer frequency, TF over GST control).
Consider AATGAC, for which the binding signal was 1.37 fold enrichment (6-mer frequency, TF over GST control).
Same read-out and setting: as for ACCGAT, the figure is 1.05 fold enrichment (6-mer frequency, TF over GST control); as for ATACGA, 1.18 fold enrichment (6-mer frequency, TF over GST control).
TCTCGA: the binding signal was 1.2 fold enrichment (6-mer frequency, TF over GST control).
Still for that read-out and setting: as for TGACCG, the figure is 1.44 fold enrichment (6-mer frequency, TF over GST control); as for TCTGCA, 1.32 fold enrichment (6-mer frequency, TF over GST control).
For the sequence TACGAC, the binding signal was 1.48 fold enrichment (6-mer frequency, TF over GST control).
Consider TAAGTA, for which the binding signal was 1.21 fold enrichment (6-mer frequency, TF over GST control).
For GTTCTC, the binding signal is 1.22 fold enrichment (6-mer frequency, TF over GST control).
On the same count and under the same terms, as for TTTTAA, the figure is 1.21 fold enrichment (6-mer frequency, TF over GST control); as for ATGCTT, 1.32 fold enrichment (6-mer frequency, TF over GST control); as for ATCCTG, 2.47 fold enrichment (6-mer frequency, TF over GST control).
Consider ACACTT, for which the binding signal was 1.61 fold enrichment (6-mer frequency, TF over GST control).
In the case of ATTCTC, the binding signal was 1.19 fold enrichment (6-mer frequency, TF over GST control).
As to TCTTTG, the binding signal is 1.06 fold enrichment (6-mer frequency, TF over GST control).
Regarding CAATTC, the binding signal was 1.33 fold enrichment (6-mer frequency, TF over GST control).
Consider TAATTT, for which the binding signal was 1.32 fold enrichment (6-mer frequency, TF over GST control).
As for ACTGAT, the binding signal was 1.1 fold enrichment (6-mer frequency, TF over GST control).
With TTTTTG, the binding signal was 1.28 fold enrichment (6-mer frequency, TF over GST control).
In the case of TTTTCG, the binding signal is 1.16 fold enrichment (6-mer frequency, TF over GST control).
Same read-out and setting: to TCGACT belongs 1.29 fold enrichment (6-mer frequency, TF over GST control); to TTATGT, 1.36 fold enrichment (6-mer frequency, TF over GST control).
TTATCT: the binding signal was 1.24 fold enrichment (6-mer frequency, TF over GST control).
As to CCGTTC, the binding signal was 1.41 fold enrichment (6-mer frequency, TF over GST control).
The same measure, in the same setting: as for AAACTA, the figure is 1.29 fold enrichment (6-mer frequency, TF over GST control); as for TACATG, 1.21 fold enrichment (6-mer frequency, TF over GST control); as for GTTGCT, 1.27 fold enrichment (6-mer frequency, TF over GST control).
